In ChEMBL document CHEMBL4513216, “Probing the Open Global Health Chemical Diversity Library for Multistage-Active Starting Points for Next-Generation Antimalarials” (ACS Infect Dis, 2020):
Screen size: about 69,000 compounds; about 8,600 (12%) showed an effect of 50% or more. Only a selection was taken, and strong results are over-represented in it overall.

Tested on: Plasmodium berghei
Experiment: Screen against P. berghei liver stage (PbLuc), transformed with Luciferase, at 10uM
Assay type: functional, HepG2
Details: tested at 10 uM

First: Cc1cc(N2CCCC2c2cc(Nc3cnccn3)nc(C)n2)ncn1 (stereo not drawn)
Second: COCc1noc(-c2ccc(N3CCCC3c3nccs3)nc2)n1 (stereo not drawn)
The INHIBITION of the first is lower: -50.2% for the first, 43% for the second.

First: Cc1nc(C)n(CC2CCCCN2Cc2nc(-c3ccco3)no2)n1 (stereo not drawn)
Second: Cc1nc(C)n(CC2CCCN2CCC(=O)N2CCCCC2)n1 (stereo not drawn)
The INHIBITION of the first is lower: -12.915% for the first, -8.11% for the second.

Compared with Cc1ccc(C(=O)N2CCn3c(COCC4CC4)cnc3C2C)nc1 (stereo not drawn), COc1c(C2CCCN2C(=O)c2ccc3[nH]cnc3c2)c(C)nn1C (stereo not drawn) is lower in INHIBITION: 39.3% for the first, -2.19% for the second.

Going from CN(CC1(O)CCN(c2ccccn2)C1)C(=O)Cc1ccsc1 (stereo not drawn) to CC(C)c1cc(C(=O)N(C)Cc2cccc3ncccc23)n(C)n1, the INHIBITION rises from 46% to 67.2%.

Compared with CCN(CC)c1ccc(NS(=O)(=O)c2cncc(F)c2)cn1, CCN(CC)c1ccc(NS(=O)(=O)c2cccnc2)cn1 is higher in INHIBITION: 46.8% for the first, 77.5% for the second.

First: CCN(CC)c1ccc(NS(=O)(=O)c2cnn(C)c2)cn1
Second: COc1ccc(F)cc1-n1cnc(CCNC(C)=O)c1
The INHIBITION of the first is lower: 0.139% for the first, 35.1% for the second.

Going from CCC(CNC(=O)c1cccc(S(=O)(=O)NC)c1)N1CCCC1 (stereo not drawn) to Cc1c(C(=O)NCC2CCCO2)nnn1-c1cccc2c1CCN(C)C2 (stereo not drawn), the INHIBITION rises from 18% to 29.2%.

First: COCCN1CCc2ncnc(-c3ccccc3)c2CC1
Second: OC[C@@H]1CCCN1c1ccc(-c2nc(COc3ccccc3)no2)cn1
The INHIBITION of the first is lower: 8.66% for the first, 25.8% for the second.

Going from Cc1cccc(NC(=O)CN(C)C(=O)c2ccc(-n3cccc3)nc2)n1 to Cc1ccc(NC(=O)CN(C)C(=O)c2ccc(-n3cccc3)nc2)nc1, the INHIBITION rises from 8.08% to 68.9%.

Compared with Cc1ccc(C(=O)N(C)CC(=O)Nc2cccc(C)n2)cn1, CCOCCn1nc(C)cc1C(=O)N(C)Cc1cccc2ncccc12 is higher in INHIBITION: 16.8% for the first, 36% for the second.

Going from Nc1nc(C2CCN(C(=O)c3cnco3)CC2)cs1 to CCC(=O)N1CCC(c2nc(C)c3c(n2)N(C)CCC3)CC1, the INHIBITION rises from 18.9% to 34.1%.

Going from Cc1cc(N[C@H]2CN(CC(C)(C)N3CCOCC3)C[C@@H]2C2CC2)ncn1 to O=C1NC2(CCN(CC(=O)N3CCOCC3)CC2)Nc2ccccc21, the INHIBITION falls from 35.8% to 3.5%.

First: CCCc1cc(C(=O)N(C)Cc2ccc(OC)c3ncccc23)n(C)n1
Second: CCCc1cc(C(=O)N(C)Cc2cccc3ncccc23)n(C)n1
The INHIBITION of the first is higher: 67.9% for the first, 46.8% for the second.

Going from CCCc1cc(C(=O)N(C)Cc2cccc3cnccc23)n(C)n1 to CN(Cc1cccc2ncccc12)C(=O)CCn1ccc(=O)[nH]c1=O, the INHIBITION rises from 6.33% to 30.9%.

First: O=C(c1ccc2c(c1)OCCO2)N1CCCC(n2ccnc2)C1 (stereo not drawn)
Second: CCCN1C[C@@H]2CC[C@H]1CN(C(=O)c1ccc(N(C)CCO)cc1)C2
The INHIBITION of the first is lower: 37.9% for the first, 43.9% for the second.

Going from CC(C)N1CC(c2ccnc(Nc3nccs3)n2)C1 to Cc1ccnc(C2CN(c3ccnc(C)n3)C2)n1, the INHIBITION falls from 29.49% to 28.6%.

First: COc1cc(F)c(-n2cnc(CCNC(C)=O)c2)cc1F
Second: COc1ccc(Cl)cc1-n1cnc(CCNC(C)=O)c1
The INHIBITION of the first is lower: 4.1% for the first, 71.5% for the second.

Going from O=S1(=O)COCCN1Cc1ccc(F)c(C(F)(F)F)c1 to COc1ccc(CN2CCC(CO)(Cc3ccc(Cl)cc3)CC2)c(O)c1, the INHIBITION rises from 19.4% to 31.6%.

First: COCc1noc(-c2ccc(N3CCCCC3CO)nc2)n1 (stereo not drawn)
Second: COCc1noc(-c2ccc(N3CCC[C@H]3CO)nc2)n1
The INHIBITION of the first is higher: 90.1% for the first, 75.7% for the second.

Going from OC[C@@H]1CCCN1c1ccc(-c2nc(CCc3ccccc3)no2)cn1 to OCC1CCCCN1c1ccc(-c2nc(-c3ccccc3F)no2)cn1 (stereo not drawn), the INHIBITION rises from 43.9% to 91.8%.

First: COCc1noc(-c2ccc(N3CCCC3c3ccc(F)cc3)nc2)n1 (stereo not drawn)
Second: COCc1noc(-c2ccc(N3CCCCC3COC)nc2)n1 (stereo not drawn)
The INHIBITION of the first is lower: 18.5% for the first, 48.5% for the second.

Compared with Cc1noc(-c2ccc(N3CCC[C@H]3CO)nc2)n1, COc1ccc(-c2noc(-c3ccc(N4CCC[C@H]4CO)nc3)n2)cc1 is higher in INHIBITION: 17.6% for the first, 84.8% for the second.

Compared with COc1ccc(-c2cnc(CN3CCCC3CO)o2)cc1 (stereo not drawn), COCc1noc(-c2ccc(N3CCCCC3CCCO)nc2)n1 (stereo not drawn) is higher in INHIBITION: 15.1% for the first, 35.8% for the second.

First: N#Cc1ccc(CS(=O)(=O)NC(=O)COc2ccc3c(c2)CCC3)cc1
Second: Cc1cc(C)c(CNC(=O)C(C)Oc2cccc(C#N)c2)c(=O)[nH]1 (stereo not drawn)
The INHIBITION of the first is lower: -57.66% for the first, 36.4% for the second.

Compared with COC(=O)N1CC(C)=C(C)CN1C(=O)Nc1cccc(Cl)c1, CC(=O)Nc1nc(C(=O)N2CCCC2c2ccc(Br)cc2)cs1 (stereo not drawn) is higher in INHIBITION: -28.6% for the first, 26.4% for the second.

Compared with COc1cc(OC)cc(C(=O)N2CCOCC2c2[nH]ncc2C)c1 (stereo not drawn), Cc1ccc(C(=O)N2Cc3c(CN4CCCCC4)nn(C)c3C2)o1 is lower in INHIBITION: 46.25% for the first, 28.4% for the second.

Compared with CCC(C)Oc1ccccc1Cn1cc2[nH]cccc-2c1=O (stereo not drawn), COc1cccc(CN2CCC(CO)(Cc3ccc(Cl)cc3)CC2)c1O is higher in INHIBITION: 41.5% for the first, 85.4% for the second.

Going from CCc1nc(NC2CCN(CC(=O)NC3CC3)CC2)c2cnn(C)c2n1 to Clc1ccc(CN2CCC(C3CCN(Cc4cccnc4)CC3)C2)cc1 (stereo not drawn), the INHIBITION rises from 21.8% to 36.8%.

Compared with OCC1(Cc2ccc(Cl)cc2)CCN(Cc2ccccc2O)CC1, OCC1(Cc2ccc(Cl)cc2)CCN(Cc2cccnc2)CC1 is higher in INHIBITION: 14.6% for the first, 92% for the second.

First: Clc1ccc(CN2CCC3(CC2)CC(c2cccnc2)=NO3)cc1
Second: O=C(c1ccno1)N1C[C@@H](F)[C@@H](OCc2nc3ccccc3o2)C1
The INHIBITION of the first is lower: 46.6% for the first, 56.3% for the second.

First: CC(C)NC(=O)N1C[C@@H](F)[C@@H](OCc2nc3ccccc3o2)C1
Second: CC(=O)N1C[C@@H](F)[C@@H](OCc2nc3ccccc3o2)C1
The INHIBITION of the first is higher: 58.5% for the first, -15.6% for the second.

Going from CC(C)(C)C(=O)N1C[C@@H](F)[C@@H](OCc2nc3ccccc3o2)C1 to O=C(C1CC1)N1C[C@@H](F)[C@@H](OCc2nc3ccccc3o2)C1, the INHIBITION falls from 70.7% to 13.1%.

Compared with O=C(C1CC1)N1C[C@@H](F)[C@@H](OCc2nc3ccccc3[nH]2)C1, F[C@@H]1CN(CC2CC2)C[C@@H]1OCc1nc2ccccc2o1 is lower in INHIBITION: 7.85% for the first, -3.5% for the second.

Going from CS(=O)(=O)N1C[C@@H](F)[C@@H](OCc2nc3ccccc3o2)C1 to F[C@@H]1CN(CC2CCCCC2)C[C@@H]1OCc1nc2ccccc2o1, the INHIBITION falls from 41.1% to 29.8%.
